How the values were obtained:
Details in all cases: concentration: 1 μM, replicates: in singlicate; n = 1
CAMK4 = test system: CAMK4
CAMKK1 = test system: CAMKK1
CAMKK2 = test system: CAMKK2
CASK = test system: CASK
CDC2L1 = test system: T1, CDC2L1
T1 construct: gene CDK11B

CDC2L2 = test system: CDC2L2
CDC2L5 = test system: T2, CDC2L5
T2 construct: gene CDK13

CDK11 = test system: T3, CDK11
T3 construct: gene CDK19

CDK2 = test system: CDK2
CDK3 = test system: CDK3
CDK4-cyclinD1 = test system: CDK4-cyclinD1
CDK4-cyclinD3 = test system: CDK4-cyclinD3
CDK4 = test system: CDK4
CDK5 = test system: CDK5
CDK7 = test system: CDK7
CDK8 = test system: CDK8
CDK9 = test system: CDK9
CDKL1 = test system: CDKL1
CDKL2 = test system: CDKL2
CDKL3 = test system: CDKL3
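Note: KINOMEscan kinase panel screen.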

## COc1ccc2cc(-c3nc(-c4ccccc4C(C)C)[nH]c3-c3ccncc3)ccc2c1 [SB-660566]
CAMK4
  %Inh: 7%
CAMKK1
  %Inh: 8%
CAMKK2
  %Inh: 0%
CASK
  %Inh: 7%
CDC2L1
  %Inh: 0%
CDC2L2
  %Inh: 2%
CDC2L5
  %Inh: 0%
CDK11
  %Inh: 33%
CDK2
  %Inh: 0%
CDK3
  %Inh: 13%
CDK4-cyclinD1
  %Inh: 0%
CDK4-cyclinD3
  %Inh: 19%
CDK4
  %Inh: 9%
CDK5
  %Inh: 0%
CDK7
  %Inh: 0%
CDK8
  %Inh: 0%
CDK9
  %Inh: 0%
CDKL1
  %Inh: 0%
CDKL2
  %Inh: 9%
CDKL3
  %Inh: 0%

## CC[C@@H]1CO[C@H](C(=O)Nc2ccccc2)CN1c1cc(-c2ccc3c(N)n[nH]c3c2)nc(NC)n1 [GSK2376236]
CAMK4
  %Inh: 0%
CAMKK1
  %Inh: 5%
CAMKK2
  %Inh: 22%
CASK
  %Inh: 8%
CDC2L1
  %Inh: 8%
CDC2L2
  %Inh: 14%
CDC2L5
  %Inh: 0%
CDK11
  %Inh: 12%
CDK2
  %Inh: 0%
CDK3
  %Inh: 9%
CDK4-cyclinD1
  %Inh: 0%
CDK4-cyclinD3
  %Inh: 5%
CDK4
  %Inh: 0%
CDK5
  %Inh: 0%
CDK7
  %Inh: 0%
CDK8
  %Inh: 5%
CDK9
  %Inh: 0%
CDKL1
  %Inh: 8%
CDKL2
  %Inh: 6%
CDKL3
  %Inh: 0%

## CNc1cc(-c2ccc3c(N)n[nH]c3c2)nc(N)n1 [GSK2224810]
CAMK4
  %Inh: 0%
CAMKK1
  %Inh: 5%
CAMKK2
  %Inh: 11%
CASK
  %Inh: 6%
CDC2L1
  %Inh: 3%
CDC2L2
  %Inh: 30%
CDC2L5
  %Inh: 0%
CDK11
  %Inh: 8%
CDK2
  %Inh: 0%
CDK3
  %Inh: 9%
CDK4-cyclinD1
  %Inh: 3%
CDK4-cyclinD3
  %Inh: 0%
CDK4
  %Inh: 18%
CDK5
  %Inh: 0%
CDK7
  %Inh: 2%
CDK8
  %Inh: 26%
CDK9
  %Inh: 0%
CDKL1
  %Inh: 17%
CDKL2
  %Inh: 0%
CDKL3
  %Inh: 0%

## O=C1NC(=O)C(c2ccc(Cl)cc2)=C1Nc1ccc(O)cc1 [SB-340867]
CAMK4
  %Inh: 0%
CAMKK1
  %Inh: 0%
CAMKK2
  %Inh: 0%
CASK
  %Inh: 4%
CDC2L1
  %Inh: 0%
CDC2L2
  %Inh: 0%
CDC2L5
  %Inh: 0%
CDK11
  %Inh: 0%
CDK2
  %Inh: 0%
CDK3
  %Inh: 4%
CDK4-cyclinD1
  %Inh: 0%
CDK4-cyclinD3
  %Inh: 0%
CDK4
  %Inh: 0%
CDK5
  %Inh: 0%
CDK7
  %Inh: 0%
CDK8
  %Inh: 11%
CDK9
  %Inh: 0%
CDKL1
  %Inh: 12%
CDKL2
  %Inh: 41%
CDKL3
  %Inh: 0%

## COc1cccc(CNC(=O)NC2CCN(c3ccnc(Nc4ccc(F)cc4)n3)C2)c1 (stereo not drawn) [GSK1379723]
CAMK4
  %Inh: 0%
CAMKK1
  %Inh: 79%
CAMKK2
  %Inh: 78%
CASK
  %Inh: 27%
CDC2L1
  %Inh: 0%
CDC2L2
  %Inh: 0%
CDC2L5
  %Inh: 0%
CDK11
  %Inh: 0%
CDK2
  %Inh: 0%
CDK3
  %Inh: 6%
CDK4-cyclinD1
  %Inh: 0%
CDK4-cyclinD3
  %Inh: 15%
CDK4
  %Inh: 0%
CDK5
  %Inh: 0%
CDK7
  %Inh: 0%
CDK8
  %Inh: 0%
CDK9
  %Inh: 0%
CDKL1
  %Inh: 0%
CDKL2
  %Inh: 39%
CDKL3
  %Inh: 0%

## COc1cccc(C2=C(Nc3cc(Cl)c(O)c(Cl)c3)C(=O)NC2=O)c1 [SB-390767]
CAMK4
  %Inh: 0%
CAMKK1
  %Inh: 11%
CAMKK2
  %Inh: 0%
CASK
  %Inh: 32%
CDC2L1
  %Inh: 0%
CDC2L2
  %Inh: 0%
CDC2L5
  %Inh: 0%
CDK11
  %Inh: 0%
CDK2
  %Inh: 0%
CDK3
  %Inh: 18%
CDK4-cyclinD1
  %Inh: 0%
CDK4-cyclinD3
  %Inh: 0%
CDK4
  %Inh: 0%
CDK5
  %Inh: 5%
CDK7
  %Inh: 0%
CDK8
  %Inh: 0%
CDK9
  %Inh: 0%
CDKL1
  %Inh: 1%
CDKL2
  %Inh: 20%
CDKL3
  %Inh: 0%

## O=c1cc(N2CCOCC2)nc2n(Cc3cccc(Cl)c3Cl)c3ccccc3n12 [GSK2299009]
CAMK4
  %Inh: 9%
CAMKK1
  %Inh: 27%
CAMKK2
  %Inh: 29%
CASK
  %Inh: 10%
CDC2L1
  %Inh: 0%
CDC2L2
  %Inh: 11%
CDC2L5
  %Inh: 0%
CDK11
  %Inh: 94.4%
CDK2
  %Inh: 0%
CDK3
  %Inh: 29%
CDK4-cyclinD1
  %Inh: 0%
CDK4-cyclinD3
  %Inh: 0%
CDK4
  %Inh: 31%
CDK5
  %Inh: 16%
CDK7
  %Inh: 0%
CDK8
  %Inh: 0%
CDK9
  %Inh: 6%
CDKL1
  %Inh: 15%
CDKL2
  %Inh: 14%
CDKL3
  %Inh: 0%

## COc1cc2ncnc(Nc3cccc(Br)c3)c2cc1OC.Cl [GI230329]
CAMK4
  %Inh: 0%
CAMKK1
  %Inh: 20%
CAMKK2
  %Inh: 16%
CASK
  %Inh: 18%
CDC2L1
  %Inh: 0%
CDC2L2
  %Inh: 14%
CDC2L5
  %Inh: 0%
CDK11
  %Inh: 0%
CDK2
  %Inh: 0%
CDK3
  %Inh: 6%
CDK4-cyclinD1
  %Inh: 36%
CDK4-cyclinD3
  %Inh: 0%
CDK4
  %Inh: 42%
CDK5
  %Inh: 0%
CDK7
  %Inh: 0%
CDK9
  %Inh: 0%
CDKL1
  %Inh: 14%
CDKL2
  %Inh: 24%
CDKL3
  %Inh: 0%
